# Compound activity (PubChem)
# CYP2C19 inh: inhibitors of human CYP2C19; P33261; CYP2C19 Supersomes, luciferin-H EGE luminescence, 30 min; inhibition, % at 5 µM; hit rate 21% among 96,000; AID 778;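 active = CYP2C19 inhibition above a set limit at 5 µM in the primary screen, cut at about 50% in these data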;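 note: plate controls were negative control wells for no effect and 2.5 mM tranylcypromine positive control for full effect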
# CYP2C19 activ: activators of human cytochrome P450 2C19; P33261; recombinant CYP2C19, luciferin-H EGE luminescence; stronger effect = higher value; 0 = fully inhibited enzyme, 1 = untreated enzyme; activation factor at 5 µM; 96,000 tested, under 10 active; AID 1025;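 active = activation factor of at least 2 at 5 µM in the primary screen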;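 note: 0 = wells with 2.5 mM tranylcypromine and 1 = vehicle-only wells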
# CYP2C9 inh: inhibitors of human CYP2C9 | P11712 | hit rate 20% among 96,000 | AID 777 | CYP2C9 Supersomes, luciferin-H conversion, luminescence | inhibition, % at 5 µM;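 active = blocking of liver enzyme CYP2C9 beyond about 50% at 5 µM, limit read from the data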
# Target sequence (P11712 whole entry, looked up): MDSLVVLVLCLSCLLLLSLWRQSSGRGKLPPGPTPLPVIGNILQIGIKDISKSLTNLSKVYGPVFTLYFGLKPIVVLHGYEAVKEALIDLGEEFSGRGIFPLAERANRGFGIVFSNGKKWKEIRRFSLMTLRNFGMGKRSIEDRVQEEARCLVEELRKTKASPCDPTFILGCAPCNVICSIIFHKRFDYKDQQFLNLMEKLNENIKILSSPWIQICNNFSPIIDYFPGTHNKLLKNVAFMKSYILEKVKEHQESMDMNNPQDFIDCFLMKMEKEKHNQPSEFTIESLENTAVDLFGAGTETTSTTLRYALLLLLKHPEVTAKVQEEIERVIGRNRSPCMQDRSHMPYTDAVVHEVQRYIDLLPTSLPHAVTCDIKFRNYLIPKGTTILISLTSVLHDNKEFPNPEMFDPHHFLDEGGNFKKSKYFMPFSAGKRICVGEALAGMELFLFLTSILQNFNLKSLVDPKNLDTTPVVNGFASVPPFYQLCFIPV
# CYP2C9 activ: increases human cytochrome P450 2C9 activity; AID 1024; activation factor at 5 µM; recombinant CYP2C9, luciferin-H conversion, luminescence; stronger effect = higher value; factor 1 = untreated enzyme, 0 = blocked; P11712; hit rate 1.4% among 96,000;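 active = activation factor of 2 or more for CYP2C9 at a 5 µM dose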;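 note: 0 = sulfaphenazole-blocked wells and 1 = vehicle-only wells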
# PostGolgi yeast: growth inhibition of a yeast mutant, post-Golgi transport screen | post-Golgi transport phenotypic cell assay | inhibition, % at 10 µM | hit rate 0.9% among 98,000 | AID 739;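 note: yeast cells grown in 1536-well plates; yeast grown about 18 h at 30C before absorbance read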
# PostGolgi ctrl: growth of the yeast control strain, post-Golgi counter-screen; efflux-deficient yeast background strain, growth absorbance A615, 16 h; inhibition, % at 10 µM; hit rate 5% among 98,000; AID 738
# Active calls of the source: *; . = no result given. Shown are actives, neighbours in structure and some others; about 32% of the full set was active somewhere. Cut-off read from the data, not from the text of the source, unless noted: active = inhibition above about 30%; inactive = the rest.
SMILES,CYP2C19 inh,CYP2C19 activ,CYP2C9 inh,CYP2C9 activ,PostGolgi yeast,PostGolgi ctrl
Cc1ccc2c(c1)CCCN2C(=O)c1cc2ccccc2oc1=O,41,0.6,-176,2.8*,-1,18
CCNc1nc(SC(C)C(=O)Nc2ccccc2)nc(N2CCOCC2)n1 (centres undefined),10,0.9,56*,0.4,-8,1
CCCCOc1ccc(CSc2ncn[nH]2)cc1,93*,0.1,73*,0.3,2,1
COc1ccc(OC)c(-c2cc(C(=O)Nc3c(C)nn(Cc4ccccc4Cl)c3C)no2)c1,23,0.8,-23,1.2,-2,17
COc1cccc(N2C(=O)N(c3ccccc3Cl)C3CS(=O)(=O)CC32)c1 (centres undefined),44,0.6,26,0.7,0,-2
COc1ccccc1NC(=O)Nc1ccnn1C1CCCCC1,56*,0.4,44,0.6,-11,-8
CC(C)CCn1c(Oc2ccc(Cl)cc2)nc2c1c(=O)n(C)c(=O)n2C,11,0.9,6,0.9,4,22
CCn1c(SCC(=O)N2CCN(c3ccc(F)cc3)CC2)nnc1-c1ccncc1,19,0.8,27,0.7,-4,19
COC(=O)c1ccc(-c2cc(C(=O)O)c3cc4c(cc3n2)OCCO4)cc1,15,0.9,0,1,5,4
Cc1cc(C)cc(OCC(=O)Nc2ccc(F)cc2)c1,59*,0.4,0,1,-1,6
Nc1ccc(S(=O)(=O)N2CCCc3ccccc32)cc1,74*,0.3,-273,3.7*,-2,9
O=C1C(c2ccc(F)cc2)N(Cc2ccc3c(c2)OCO3)C(=O)CN1C1CCCCC1 (centres undefined),19,0.8,33,0.7,-4,3
CCc1nnc(NC(=O)c2ccc(S(=O)(=O)N(CC)Cc3ccccc3)cc2)o1,0,1,95*,0,9,6
CCOc1ccc(NC(=O)CCn2c(=O)[nH]c3ccsc3c2=O)cc1,16,0.8,57*,0.4,0,3
Cc1nn(Cc2ccccc2Cl)c2sc(C(=O)NCc3ccc4c(c3)OCO4)cc12,92*,0.1,99*,0,-4,29
O=C(O)C1Cc2ccccc2CN1S(=O)(=O)c1ccc2ccccc2c1 (centres undefined),4,1,8,0.9,8,-2
N#Cc1c(NC(=O)CCC(=O)O)sc2c1CCCC2,-11,1.1,25,0.7,-6,0
CC(C)N1C(=S)SC(C)(C)C1NO (centres undefined),14,0.9,-7,1.1,1,8
Cc1nnc(SCC(=O)N2CCOCC2)c2ccccc12,-6,1.1,-5,1,12,-7
COc1ccccc1-c1cc(C(=O)NCc2ccc(F)cc2)no1,21,0.8,-200,3*,4,59*
C=CCn1c(SCC(=O)c2ccc(Br)cc2)nnc1C(CC(C)C)NC(=O)c1cccs1 (centres undefined),18,0.8,-6,1.1,3,26
COCCN(C(=O)CN1CCc2ccccc2C1)c1c(N)n(Cc2ccccc2)c(=O)[nH]c1=O,-18,1.2,-4,1,-7,8
Clc1ccccc1CSc1nnc(-c2ccccn2)n1Cc1ccco1,0,1,7,0.9,0,13
Cc1cccc(OCCCCc2c(C)n[nH]c2C)c1C,88*,0.1,74*,0.3,8,38*
COc1ccc(/C=C\C(=O)c2c(O)ccc3c(C)cc(=O)oc23)cc1OC,68*,0.3,-20,1.2,-3,28
SMILES,CYP2C19 inh,CYP2C19 activ,CYP2C9 inh,CYP2C9 activ,PostGolgi yeast,PostGolgi ctrl
COc1cc(C(=O)NCCCN2CCCC2=O)cc(OC)c1OC,0,1,-7,1.1,8,9
Cc1ccc(OCC(=O)Nc2ccc(S(=O)(=O)Nc3onc(C)c3C)cc2)cc1,-2,1,12,0.9,5,5
CCCc1nc(SCC(=O)N2CCCC2)c2ccccc2n1,12,0.9,20,0.8,2,15
Cc1ccc(COc2ccc(Br)cc2/C=N/O)cc1,8,0.9,27,0.7,19,44*
CCSc1nnc(NC(=O)CC)s1,1,1,0,1,-4,3
COc1cc(CNCc2cccs2)ccc1OCc1ccccc1,67*,0.3,15,0.8,3,0
CCN1C(=O)/C(=C/N(C)c2ccccc2)OC1=S,79*,0.2,53*,0.5,-3,6
O=C(COc1ccc(-c2nnco2)cc1)NC1CCCc2ccccc21 (centres undefined),98*,0,86*,0.1,-12,-8
CCOc1cc(C2C(C(=O)O)c3cc(OCC)c(OCC)cc3C(=O)N2C)ccc1O (centres undefined),-15,1.2,-19,1.2,-6,0
COc1ccc(-c2nnc(-c3cc4c(ccc5ccccc54)oc3=O)o2)cc1,68*,0.3,56*,0.4,14,10
CCn1c(SC(C)C(=O)NC2CCCc3ccccc32)nnc1-c1cccs1 (centres undefined),89*,0.1,86*,0.1,-4,-9
CC(=O)Nc1cccc(NC(=O)C2CCCN2C(=O)Nc2ccccc2C)c1 (centres undefined),6,0.9,9,0.9,-19,8
CCOc1ccc2nc(NC(=O)C(NS(=O)(=O)c3cccc4nsnc34)C(C)C)sc2c1 (centres undefined),70*,0.3,48,0.5,2,14
O=C(Cn1c(=O)n(-c2ccc(F)cc2)c(=O)c2sccc21)N1CCCC1,-6,1.1,-14,1.1,-2,1
CCOc1ccccc1NC(=O)c1ccc2nccnc2c1,2,1,-114,2.1*,-15,-2
COc1ccc(S(=O)(=O)Nc2nncs2)cc1,.,.,.,.,2,0
CCOc1ccccc1CN1CCN(S(C)(=O)=O)CC1,32,0.7,-10,1.1,-2,8
O=C(CCN1C(=O)c2ccccc2C1=O)Nc1cccc(S(=O)(=O)N2CCCCC2)c1,81*,0.2,92*,0.1,-5,8
O=C(O)C1CC=CCC1C(=O)Nc1cccc(C(=O)N2CCCCC2)c1 (centres undefined),-20,1.2,-27,1.3,9,2
COc1ccc(S(=O)(=O)Nc2ccc(S(=O)(=O)N3CCOCC3)cc2)cc1,60*,0.4,94*,0.1,-14,9
O=C(NC1CC1)c1ccc(CSCc2cccc(F)c2)o1,40,0.6,27,0.7,3,-2
Cc1cc(C)n(S(=O)(=O)c2ccc3ccccc3c2)n1,61*,0.4,-133,2.3*,1,15
COc1ccccc1N1CCN(S(=O)(=O)/C=C/c2ccccc2)CC1,100*,0,66*,0.3,-5,2
